Assay results as given in PubChem BioAssay (Tox21).
Several values for one entry are separate records, joined by “and”; a condition that tells them apart may be missing. Identical values can stand only once. Inconclusive results are not listed. Where a call stands in place of a potency, no number is given. Some compounds were tested as several samples or in several runs, with calls that do not always agree. Activity calls are given as the source filed them. Unless noted, calls come from the whole dose curve; as a rule, active = well fitted curve in the direction sought with a large enough effect in the repeat runs; inconclusive = weak or mixed curves; inactive = no such curve, though single readings can be large; an effect the other way counts as inactive or inconclusive.

Legend:
[1] = biological target: Estrogen receptor beta (Homo sapiens) (UniProt Q92731); experiment: qHTS assay to identify small molecule agonists of the estrogen receptor beta (ER-beta) signaling pathway (AID 1259377; active = well fitted activation curve with a large enough effect in the signal ratio in the repeat runs, not every such curve was filed as active; the % refers to the signal ratio)
Chain of Estrogen receptor beta (Homo sapiens) (Q92731 whole entry, looked up): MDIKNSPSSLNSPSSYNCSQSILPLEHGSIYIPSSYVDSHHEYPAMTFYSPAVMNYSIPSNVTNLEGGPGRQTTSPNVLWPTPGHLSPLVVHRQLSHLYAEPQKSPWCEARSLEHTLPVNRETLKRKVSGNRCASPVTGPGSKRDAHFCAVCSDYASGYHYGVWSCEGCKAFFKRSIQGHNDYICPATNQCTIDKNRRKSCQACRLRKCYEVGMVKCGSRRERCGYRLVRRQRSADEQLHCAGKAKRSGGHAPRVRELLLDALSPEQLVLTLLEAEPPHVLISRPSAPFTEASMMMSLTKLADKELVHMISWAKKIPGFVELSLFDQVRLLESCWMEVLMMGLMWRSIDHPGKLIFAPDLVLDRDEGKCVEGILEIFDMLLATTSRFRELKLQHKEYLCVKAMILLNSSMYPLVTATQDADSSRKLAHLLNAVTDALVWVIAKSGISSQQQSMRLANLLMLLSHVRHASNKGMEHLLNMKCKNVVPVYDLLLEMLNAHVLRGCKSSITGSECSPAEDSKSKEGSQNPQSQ
How it was run: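 HEK293T ER-beta-UAS-bla; 2% charcoal-stripped FBS; cells pre-incubated 6 hr, compound 16 hr, 37C/5% CO2; LiveBLAzer B/G FRET substrate 2 h RT; fluorescence intensity read.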

[2] = biological target: Estrogen receptor beta (Homo sapiens) (UniProt Q92731); experiment: qHTS assay to identify small molecule antagonists of the estrogen receptor beta (ER-beta) signaling pathway (AID 1259378; active = well fitted inhibition curve with a large enough effect in the signal ratio in the repeat runs, not every such curve was filed as active; the % refers to the signal ratio; note: potency is the fitted concentration of half-maximal effect)
How it was run: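 Antagonist mode: compounds added to beta-lactamase reporter HEK293T ER-beta-UAS cells stimulated with E2 (1nM final), 16 hr at 37C. LiveBLAzer B/G FRET substrate, 2 hours room temperature, fluorescence read-out.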

[3] = qHTS assay to identify small molecule agonists of the androgen receptor (AR) signaling pathway in the presence of an antagonist - cell viability counter screen (AID 1259379); note: nearly all actives have a fitted effect of over 25% in size; note: potency is the fitted concentration of half-maximal effect
How it was run: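 MDA-kb2 cells (MMTV-luciferase, AR/GR), 3,000/well, 5 h attachment, then 3.0 µM nilutamide (final) and compounds at 15 concentrations. Viability by CellTiter-Fluor fluorescence after 16 h at 37 °C, 0% CO2, in the reporter wells.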

[4] = qHTS assay to identify small molecule agonists of the estrogen receptor beta (ER-beta) signaling pathway - cell viability counter screen (AID 1259380); note: nearly all actives have a fitted effect of over 30% in size; note: potency is the fitted concentration of half-maximal effect
How it was run: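 ER-beta-UAS-bla HEK293T cells in medium with 2% charcoal-stripped FBS, pre-incubated 6 hr, then treated 16 hr at 37C. Cytotoxicity read in the same wells by CellTiter-Glo luminescence after 30 min at room temperature.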

[5] = qHTS assay to identify small molecule antagonists of the estrogen receptor beta (ER-beta) signaling pathway - cell viability counter screen (AID 1259382); note: nearly all actives have a fitted effect of over 55% in size; note: potency is the fitted concentration of half-maximal effect
How it was run: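 ER-beta-UAS-bla HEK293T cells in 2% charcoal-stripped FBS medium, treated with compound plus 1 nM 17-beta-estradiol for 16 h at 37C. Viability read by CellTiter-Glo luminescence after 30 min at room temperature in the same wells.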

[6] = qHTS assay to identify small molecule agonists or antagonists of the thyroid stimulating hormone receptor (TSHR) signaling pathway - wild type cell line counter screen (AID 1259384; calls by dose curve)
How it was run: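 Counter screen in untransfected Hek293: compounds (15-point titration, triplicate) plus phosphodiesterase inhibitor Ro20-1724 added after 18 h plating; 30 min RT. Intracellular cAMP via competitive d2/cryptate immunoassay, 1 h incubation.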

[7] = biological target: Thyrotropin receptor (Homo sapiens) (UniProt P16473); experiment: qHTS assay to identify small molecule antagonists of the thyroid stimulating hormone receptor (TSHR) signaling pathway (AID 1259385; calls by dose curve; note: nearly all actives have a fitted effect of over 20% in size; note: potency is the fitted concentration of half-maximal effect)
Chain of Thyrotropin receptor (Homo sapiens) (P16473 whole entry, looked up): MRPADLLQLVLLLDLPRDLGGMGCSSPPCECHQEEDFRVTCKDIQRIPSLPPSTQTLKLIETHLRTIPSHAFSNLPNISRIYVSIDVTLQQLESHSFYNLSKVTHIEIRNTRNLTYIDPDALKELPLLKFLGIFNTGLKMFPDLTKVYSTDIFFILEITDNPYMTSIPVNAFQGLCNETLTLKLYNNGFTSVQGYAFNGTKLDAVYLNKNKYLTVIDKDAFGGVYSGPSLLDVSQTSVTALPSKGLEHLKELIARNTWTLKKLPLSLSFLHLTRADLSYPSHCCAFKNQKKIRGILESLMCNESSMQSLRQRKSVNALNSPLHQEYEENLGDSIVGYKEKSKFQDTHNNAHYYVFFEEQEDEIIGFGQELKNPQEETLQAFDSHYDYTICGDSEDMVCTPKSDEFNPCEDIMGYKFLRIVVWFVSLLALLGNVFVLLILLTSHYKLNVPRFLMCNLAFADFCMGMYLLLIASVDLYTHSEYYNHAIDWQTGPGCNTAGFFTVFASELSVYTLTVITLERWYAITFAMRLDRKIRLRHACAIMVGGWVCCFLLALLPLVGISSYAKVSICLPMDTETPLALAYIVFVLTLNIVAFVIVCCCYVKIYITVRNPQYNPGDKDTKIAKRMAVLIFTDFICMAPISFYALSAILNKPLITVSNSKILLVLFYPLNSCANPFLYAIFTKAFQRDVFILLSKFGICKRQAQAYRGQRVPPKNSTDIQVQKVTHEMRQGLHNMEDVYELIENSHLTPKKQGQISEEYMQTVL
How it was run: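 Antagonist mode: compound-treated TSHR-expressing HEK293 cells were stimulated with 1.5 ng/mL TSH (final) in presence of Ro20-1724 for 30 min at RT. HTRF cAMP detection after 1 h; each compound tested at 15 concentrations, triplicate.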

[8] = qHTS assay to identify small molecule agonists of the estrogen receptor alpha (ER-alpha) signaling pathway in the presence of an antagonist - cell viability counter screen (AID 1259386);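 note: cells exposed to compounds for 22 h at 37 °C before the viability read; nearly all actives have a fitted effect of over 30% in size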; note: potency is the fitted concentration of half-maximal effect
How it was run: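 Cell viability in VM7Luc4E2 cells (endogenous full-length ER-alpha) measured by CellTiter-Fluor fluorescence in the same wells as the luciferase screen. Cells pre-cultured 5 days in charcoal-stripped serum, then treated 22 h with compounds at 15 concentrations plus 10.0nM ICI-182,780.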

[9] = biological target: Estrogen receptor (Homo sapiens) (UniProt P03372); experiment: qHTS assay to identify small molecule agonists of the estrogen receptor alpha (ER-alpha) signaling pathway in the presence of an antagonist (AID 1259383; calls by dose curve; note: nearly all actives have a fitted effect of over 15% in size; note: potency is the fitted concentration of half-maximal effect; for activation: top concentration of the series differs between compounds)
Chain of Estrogen receptor (Homo sapiens) (P03372 whole entry, looked up): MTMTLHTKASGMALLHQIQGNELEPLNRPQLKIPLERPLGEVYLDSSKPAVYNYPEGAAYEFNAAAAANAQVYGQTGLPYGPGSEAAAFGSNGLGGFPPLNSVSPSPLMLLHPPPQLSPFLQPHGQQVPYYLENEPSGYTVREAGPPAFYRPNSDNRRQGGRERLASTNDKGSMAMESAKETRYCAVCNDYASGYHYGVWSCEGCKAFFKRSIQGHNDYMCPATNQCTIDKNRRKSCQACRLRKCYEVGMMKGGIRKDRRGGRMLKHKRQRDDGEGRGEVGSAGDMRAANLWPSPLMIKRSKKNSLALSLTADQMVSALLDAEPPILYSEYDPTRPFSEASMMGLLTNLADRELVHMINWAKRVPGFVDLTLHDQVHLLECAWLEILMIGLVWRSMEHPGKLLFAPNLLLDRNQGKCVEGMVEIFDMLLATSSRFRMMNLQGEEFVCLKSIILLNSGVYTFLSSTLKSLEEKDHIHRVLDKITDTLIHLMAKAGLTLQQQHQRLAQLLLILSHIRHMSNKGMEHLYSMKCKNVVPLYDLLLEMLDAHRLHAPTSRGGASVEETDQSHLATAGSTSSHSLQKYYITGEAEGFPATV
How it was run: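 VM7Luc4E2 cells express endogenous full-length ER-alpha with an ERE-luciferase reporter and were hormone-deprived for 5 days. Compounds at 15 concentrations were added with 10.0nM ICI-182,780 for 22hr at 37C. Luminescence was read with ONE-Glo.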

[10] = biological target: Androgen receptor (Homo sapiens) (UniProt P10275); experiment: qHTS assay to identify small molecule agonists of the androgen receptor (AR) signaling pathway in the presence of an antagonist (AID 1259381; calls by dose curve; note: nearly all actives have a fitted effect of over 15% in size; note: potency is the fitted concentration of half-maximal effect)
Chain of Androgen receptor (Homo sapiens) (P10275 whole entry, looked up): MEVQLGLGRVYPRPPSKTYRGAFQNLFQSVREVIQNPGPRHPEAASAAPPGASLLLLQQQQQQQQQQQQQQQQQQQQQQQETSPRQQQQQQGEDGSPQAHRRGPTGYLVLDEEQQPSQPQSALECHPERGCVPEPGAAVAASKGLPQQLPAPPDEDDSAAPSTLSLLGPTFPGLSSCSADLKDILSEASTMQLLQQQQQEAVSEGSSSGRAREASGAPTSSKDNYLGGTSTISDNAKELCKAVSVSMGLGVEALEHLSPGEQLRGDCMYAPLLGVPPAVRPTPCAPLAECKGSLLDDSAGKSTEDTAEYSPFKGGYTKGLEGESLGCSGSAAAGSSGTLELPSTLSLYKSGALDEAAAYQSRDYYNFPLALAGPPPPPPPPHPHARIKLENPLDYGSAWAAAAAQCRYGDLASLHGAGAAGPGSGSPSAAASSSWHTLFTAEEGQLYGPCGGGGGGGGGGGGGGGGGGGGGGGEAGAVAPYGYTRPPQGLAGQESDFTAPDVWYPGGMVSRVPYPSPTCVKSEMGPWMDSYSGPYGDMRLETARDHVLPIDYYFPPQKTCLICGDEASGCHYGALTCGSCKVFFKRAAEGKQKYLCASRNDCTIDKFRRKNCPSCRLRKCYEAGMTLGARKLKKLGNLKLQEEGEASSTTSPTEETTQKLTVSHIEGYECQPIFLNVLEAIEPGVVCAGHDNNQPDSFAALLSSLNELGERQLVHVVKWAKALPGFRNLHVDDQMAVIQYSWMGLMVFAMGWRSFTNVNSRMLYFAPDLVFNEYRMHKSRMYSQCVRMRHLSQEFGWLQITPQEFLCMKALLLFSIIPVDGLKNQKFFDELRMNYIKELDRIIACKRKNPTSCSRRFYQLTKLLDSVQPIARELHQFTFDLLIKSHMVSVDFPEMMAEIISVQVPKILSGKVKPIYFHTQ
How it was run: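 MDA-kb2 cells carrying MMTV-luciferase (AR/GR responsive), 3,000 cells/well, co-treated with 3.0 uM nilutamide final. Compounds at 15 concentrations, 16 hr at 37C without CO2. Luciferase luminescence read after 30 min with ONE-Glo.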

SMILES | Potency [1] | Potency [2] | Potency [3] | Potency [4] | Potency [5] | outcome [6] | Potency [7] | Potency [8] | Potency [9] | Potency [10]
N#Cc1ccccc1Cl | inactive | inactive | inactive | inactive | inactive | inactive | inactive | inactive | – | –
Fc1cccc(Cl)c1CCl | inactive | inactive | inactive | inactive | inactive | inactive | inactive | inactive | inactive | –
O=c1[nH]c2ccccc2n1C1CCN(CCCC(c2ccc(F)cc2)c2ccc(F)cc2)CC1 | inactive | 17.2 µM (active) | 24.3 µM (active) | 27.3 µM (active) and 21.1 µM (active) | 30.6 µM (active) and 29.8 µM (active) | inactive | – | 54.5 µM (active) | inactive | –
CC(C)C1CCC(Cc2ccc(Cl)cc2)C1(O)Cn1cncn1 (centres undefined) | inactive | 24.1 µM (active) | 67.9 µM (active) | 67.9 µM (active) | 67.9 µM (active) | inactive | – | – | inactive | –
Nc1ccccc1C(=O)OC/C=C/c1ccccc1 | inactive | 48.7 µM (active) | inactive | 21.7 µM (active) | inactive | inactive | inactive | – | 12.2 µM (active) | –
ClC1=C(Cl)[C@]2(Cl)[C@@H]3[C@@H](Cl)[C@@H](Cl)C[C@@H]3[C@@]1(Cl)C2(Cl)Cl | inactive | inactive | inactive | inactive | inactive | – | – | inactive | inactive | –
Cc1ccc(C(=O)Cl)cc1 | inactive | inactive | inactive | inactive | inactive | inactive | inactive | inactive | inactive | inactive
CC(C)CBr | inactive | inactive | inactive | inactive | inactive | inactive | inactive | inactive | inactive | 0.386 µM (active)
O=[N+]([O-])c1ccc(Oc2ccc(C(F)(F)F)cc2[N+](=O)[O-])cc1 | inactive | inactive | inactive | inactive | inactive | inactive | inactive | inactive | inactive | –
Clc1ccc(COC(Cn2ccnc2)c2ccc(Cl)cc2Cl)cc1 (centres undefined) | inactive | 13.3 µM (active) | 50.8 µM (active) and 60.9 µM (active) and inactive | 57 µM (active) and 30.5 µM (active) and 11.9 µM (active) | 50.8 µM (active) and 27.2 µM (active) and 26.6 µM (active) | inactive | 57 µM (active) and 68.3 µM (active) | – | – | –
Clc1ccc(C(c2ccc(Cl)cc2)C(Cl)(Cl)Cl)cc1 | inactive | 13.7 µM (active) and 7.5 µM (active) | inactive | 61.6 µM (active) and 54.5 µM (active) | inactive | inactive | 30.9 µM (active) and 54.5 µM (active) | – | – | –
COc1ccc(/C(=C/C(=O)N2CCOCC2)c2ccc(Cl)cc2)cc1OC | inactive | inactive | inactive | 68.6 µM (active) | – | – | – | inactive | – | inactive
CC(C)[C@H](C(=O)OC(C#N)c1cccc(Oc2ccccc2)c1)c1ccc(OC(F)F)cc1 (some centres undefined) | inactive | inactive | inactive | inactive | inactive | inactive | inactive | inactive | – | –
ClC(Cl)=C(Cl)Cl | inactive | inactive | inactive | inactive | inactive | inactive | – | inactive | – | –
COc1cccc2c1C(=O)c1c(O)c3c(c(O)c1C2=O)C[C@@](O)(C(=O)CO)CC3OC1CC(N2CCOC(OC)C2)C(O)C(C)O1 (some centres undefined) | inactive | 0.168 µM (active) | 13.3 µM (active) | inactive | inactive | inactive | – | 10.6 µM (active) | inactive | inactive
CC1(C)[C@H](C(=O)O[C@H](C#N)c2cccc(Oc3ccccc3)c2)[C@@H]1/C=C(\Cl)C(F)(F)F | inactive | inactive | inactive | inactive | inactive | inactive | inactive | inactive | – | –
C=COCCCl | inactive | inactive | inactive | inactive | – | inactive | – | inactive | inactive | inactive
CCc1nn(C)c(C(=O)NCc2ccc(C(C)(C)C)cc2)c1Cl | inactive | 24.3 µM (active) | 0.306 µM (active) | 54.5 µM (active) | – | inactive | 61.1 µM (active) | – | inactive | –
CCCCOP(=O)(CCCC)OCCCC | inactive | inactive | inactive | inactive | inactive | – | – | inactive | – | inactive
CC1(C)C(/C=C(\Cl)C(F)(F)F)C1C(=O)OC(C#N)c1cccc(Oc2ccccc2)c1 (centres undefined) | inactive | inactive | inactive | inactive | inactive | inactive | inactive | inactive | – | –
COC(=O)N(C(=O)N1COC2(C(=O)OC)Cc3cc(Cl)ccc3C2=N1)c1ccc(OC(F)(F)F)cc1 (centres undefined) | inactive | inactive | inactive | inactive | inactive | inactive | inactive | inactive | inactive | –
COc1cc(N)c(Cl)cc1C(=O)NC1CN2CCC1CC2 (centres undefined) | inactive | inactive | inactive | inactive | inactive | inactive | – | inactive | – | –
CCC(C)c1cc(C(C)(C)C)cc(-n2nc3ccccc3n2)c1O (centres undefined) | inactive | inactive | inactive | inactive | inactive | – | – | inactive | – | inactive
Cc1cccc(OP(=O)(Oc2cccc(C)c2)Oc2cccc(C)c2)c1 | inactive | inactive | inactive | inactive | inactive | inactive | – | inactive | – | inactive
